Source: PubChem BioAssay AID1159580 (chemical genetic matrix, 2015)
Screen size: about 5,500 compounds; about 2,000 (36%) were called active. Inconclusive results (about 18%) are left out. Rule as the data show it: active = normalized growth mostly below about 0.91 (no sharp cut-off); inconclusive = no clear call, values can overlap the other calls; inactive = mostly above about 0.92. The list shows a part of the results.

Test: chemical genetic growth profiling, strain panel (AID 1159580);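 also: tested at 20 µM; growth read once vehicle control cultures reached saturation at 30 °C; 1 = growth at the plate median or of vehicle wells; lower values mean less growth of the strain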
Conditions: growth OD
[1] = S. cerevisiae deletion strains, locus YDL101C, strain DUN1, hits give low values
[2] = S. cerevisiae deletion strains, locus YHR030C, strain SLT2, hits give low values

Measured: normalized growth

Cc1ccccc1C(=O)N1CCc2c([nH]c3ccccc23)C1C(F)(F)F (configuration not stated)
inactive: S. cerevisiae deletion strains, locus YAR019C, strain CDC15, hits give low values 0.982 | S. cerevisiae deletion strains, locus YBL105C, strain PKC1, hits give low values 0.985 | S. cerevisiae deletion strains, locus YBR135W, strain CKS1, hits give low values 0.986 | S. cerevisiae deletion strains, locus YBR136W, strain MEC1, hits give low values 0.968 | S. cerevisiae deletion strains, locus YBR160W, strain CDC28, hits give low values 0.988 | S. cerevisiae deletion strains, locus YDL017W, strain CDC7, hits give low values 0.989 | S. cerevisiae deletion strains, locus YDL028C, strain MPS1, hits give low values 0.979 | [1] 0.978 | S. cerevisiae deletion strains, locus YDL108W, strain KIN28, hits give low values 0.98 | S. cerevisiae deletion strains, locus YDL132W, strain cdc53, hits give low values 0.988 | S. cerevisiae deletion strains, locus YDL214C, strain PRR2, hits give low values 0.938 | S. cerevisiae deletion strains, locus YDR052C, strain DBF4, hits give low values 0.989 | S. cerevisiae deletion strains, locus YDR054C, strain cdc34, hits give low values 0.976 | S. cerevisiae deletion strains, locus YDR226W, strain ADK1, hits give low values 0.985 | S. cerevisiae deletion strains, locus YDR477W, strain SNF1, hits give low values 0.962 | S. cerevisiae deletion strains, locus YER123W, strain YCK3, hits give low values 0.9 | S. cerevisiae deletion strains, locus YER133W, strain GLC7, hits give low values 0.948 | S. cerevisiae deletion strains, locus YFL009W, strain cdc4, hits give low values 0.979 | S. cerevisiae deletion strains, locus YFL029C, strain CAK1, hits give low values 0.972 | S. cerevisiae deletion strains, locus YFR003C, strain YPI1, hits give low values 0.987 | S. cerevisiae deletion strains, locus YFR019W, strain FAB1, hits give low values 0.954 | S. cerevisiae deletion strains, locus YFR028C, strain CDC14, hits give low values 0.978 | S. cerevisiae deletion strains, locus YGR040W, strain KSS1, hits give low values 0.927 | S. cerevisiae deletion strains, locus YGR052W, strain FMP48, hits give low values 0.955 | S. cerevisiae deletion strains, locus YGR092W, strain DBF2, hits give low values 0.978 | [2] 0.881 | S. cerevisiae deletion strains, locus YHR079C, strain IRE1, hits give low values 0.878 | S. cerevisiae deletion strains, locus YHR082C, strain KSP1, hits give low values 0.927 | S. cerevisiae deletion strains, locus YHR205W, strain SCH9, hits give low values 0.83 | S. cerevisiae deletion strains, locus YIL147C, strain SLN1, hits give low values 0.976 | S. cerevisiae deletion strains, locus YJL095W, strain BCK1, hits give low values 0.908 | S. cerevisiae deletion strains, locus YJL128C, strain PBS2, hits give low values 0.927 | S. cerevisiae deletion strains, locus YJL157C, strain FAR1, hits give low values 0.976 | S. cerevisiae deletion strains, locus YJR016C, strain ILV3, hits give low values 0.989 | S. cerevisiae deletion strains, locus YJR066W, strain TOR1 (second series), hits give low values 0.934 | S. cerevisiae deletion strains, locus YJR066W, strain TOR1, hits give low values 0.943 | S. cerevisiae deletion strains, locus YKL048C, strain ELM1, hits give low values 0.977 | S. cerevisiae deletion strains, locus YKL067W, strain YNK1, hits give low values 0.95 | S. cerevisiae deletion strains, locus YKL101W, strain HSL1, hits give low values 0.909 | S. cerevisiae deletion strains, locus YKL193C, strain SDS22, hits give low values 0.99 | S. cerevisiae deletion strains, locus YKL203C, strain TOR2, hits give low values 1.01 | S. cerevisiae deletion strains, locus YLR133W, strain CKI1, hits give low values 0.929 | S. cerevisiae deletion strains, locus YLR403W, strain SFP1, hits give low values 0.93 | S. cerevisiae deletion strains, locus YML070W, strain DAK1, hits give low values 0.905 | S. cerevisiae deletion strains, locus YMR001C, strain CDC5, hits give low values 0.97 | S. cerevisiae deletion strains, locus YMR205C, strain PFK2 (second series), hits give low values 0.945 | S. cerevisiae deletion strains, locus YMR277W, strain FCP1, hits give low values 0.991 | S. cerevisiae deletion strains, locus YNL006W, strain LST8, hits give low values 1 | S. cerevisiae deletion strains, locus YNL020C, strain ARK1, hits give low values 0.95 | S. cerevisiae deletion strains, locus YNL161W, strain CBK1, hits give low values 0.996 | S. cerevisiae deletion strains, locus YNL183C, strain NPR1, hits give low values 0.894 | S. cerevisiae deletion strains, locus YNL207W, strain RIO2, hits give low values 0.982 | S. cerevisiae deletion strains, locus YNL222W, strain SSU72, hits give low values 0.991 | S. cerevisiae deletion strains, locus YNL307C, strain MCK1 (second series), hits give low values 0.936 | S. cerevisiae deletion strains, locus YOL078W, strain AVO1, hits give low values 0.991 | S. cerevisiae deletion strains, locus YOL136C, strain PFK27, hits give low values 0.906 | S. cerevisiae deletion strains, locus YOR061W, strain CKA2, hits give low values 0.953 | S. cerevisiae deletion strains, locus YOR119C, strain RIO1, hits give low values 0.985 | S. cerevisiae deletion strains, locus YOR231W, strain MKK1, hits give low values 0.891 | S. cerevisiae deletion strains, locus YOR329C, strain SCD5, hits give low values 0.985 | S. cerevisiae deletion strains, locus YPL031C, strain PHO85, hits give low values 0.963 | S. cerevisiae deletion strains, locus YPL153C, strain RAD53, hits give low values 0.943 | S. cerevisiae deletion strains, locus YPL204W, strain HRR25, hits give low values 0.945 | S. cerevisiae deletion strains, locus YPL209C, strain IPL1, hits give low values 0.986 | S. cerevisiae deletion strains, locus YPR025C, strain CCL1, hits give low values 0.989 | S. cerevisiae deletion strains, locus YPR106W, strain ISR1, hits give low values 0.965 | S. cerevisiae deletion strains, locus YPR111W, strain DBF20, hits give low values 0.966 | S. cerevisiae deletion strains, strain NNK1, hits give low values 0.967 | S. cerevisiae deletion strains, strain TSCII, hits give low values 0.988
active: S. cerevisiae deletion strains, locus YLR113W, strain HOG1, hits give low values 0.799 | S. cerevisiae deletion strains, locus YPL256C, strain CLN2, hits give low values 0.815

O=C(O)CSCC(=O)N1CCc2c([nH]c3ccccc23)C1C(F)(F)F (configuration not stated)
inactive: S. cerevisiae deletion strains, locus YAL013W, strain DEP1, hits give low values 1.01 | S. cerevisiae deletion strains, locus YBR229C, strain ROT2, hits give low values 1.01 | S. cerevisiae deletion strains, locus YCL061C, strain MRC1, hits give low values 1.04 | [1] 1.01 | S. cerevisiae deletion strains, locus YDL134C, strain PPH21, hits give low values 1 | S. cerevisiae deletion strains, locus YDR150W, strain NUM1, hits give low values 0.936 | S. cerevisiae deletion strains, locus YEL061C, strain CIN8, hits give low values 0.997 | S. cerevisiae deletion strains, locus YGR078C, strain PAC10, hits give low values 1.05 | [2] 1.16 | S. cerevisiae deletion strains, locus YHR087W, strain rtc3, hits give low values 1 | S. cerevisiae deletion strains, locus YJR043C, strain POL32, hits give low values 1.02 | S. cerevisiae deletion strains, locus YJR075W, strain HOC1, hits give low values 1.03 | S. cerevisiae deletion strains, locus YKL190W, strain CNB1, hits give low values 1 | S. cerevisiae deletion strains, locus YLR039C, strain RIC1, hits give low values 1.04 | S. cerevisiae deletion strains, locus YLR058C, strain SHM2 (second series), hits give low values 1.02 | S. cerevisiae deletion strains, locus YLR085C, strain ARP6, hits give low values 1.09 | S. cerevisiae deletion strains, locus YLR262C, strain YPT6, hits give low values 1.01 | S. cerevisiae deletion strains, locus YML094W, strain GIM5, hits give low values 1 | S. cerevisiae deletion strains, locus YMR219W, strain ESC1, hits give low values 1.02 | S. cerevisiae deletion strains, locus YMR263W, strain SAP30, hits give low values 1.02 | S. cerevisiae deletion strains, locus YMR307W, strain GAS1, hits give low values 1.1 | S. cerevisiae deletion strains, locus YNL128W, strain TEP1, hits give low values 0.987 | S. cerevisiae deletion strains, locus YNL153C, strain GIM3, hits give low values 1.01 | S. cerevisiae deletion strains, locus YNL298W, strain CLA4 (second series), hits give low values 1.05 | S. cerevisiae deletion strains, locus YNL322C, strain KRE1, hits give low values 1.02 | S. cerevisiae deletion strains, locus YNR030W, strain Alg12, hits give low values 1.02 | S. cerevisiae deletion strains, locus YOL006C, strain TOP1, hits give low values 1.11 | S. cerevisiae deletion strains, locus YPL055C, strain LGE1, hits give low values 0.991 | S. cerevisiae deletion strains, locus YPR135W, strain CTF4, hits give low values 1.06 | S. cerevisiae strains, strain wild type, hits give low values 0.993
active: S. cerevisiae deletion strains, locus YPL241C, strain CIN2, hits give low values 1.22 [resistant]
